Inconclusive results are not listed. The source made the active and inactive calls. Calls come from the whole dose curve; as a rule, active = well fitted cell-killing curve with a large enough effect in the repeat runs; inconclusive = weak or mixed curves, or effect the other way; inactive = flat fitted curve, though single readings scatter.
Assay: cAMP Responsive Elements (CRE) small molecule antagonists, cell-based qHTS assay: qHTS cell viability counter screen (AID 2060913); note: nearly all actives have a fitted effect of over 40% in size
Details: CRE-bla HEK293T viability, CellTiter-Glo luminescence, 5 h; series mostly up to 92.4 µM; viability change, negative = cytotoxic: at the top concentration
Method in brief: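 Cytotoxicity counter screen multiplexed with the CRE-bla antagonist read: HEK293T cells in DMEM with dialyzed FBS and 25 mM HEPES were treated 3 hrs under 0.25 uM final NKH477, then viability measured by CellTiter-Glo luminescence.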
% is set by controls: 0 for no effect and ±100 for the full control effect; potency is the fitted concentration of half-maximal effect.

Structure (SMILES) | viability change, negative = cytotoxic | Potency
O=C(O)c1snc(Cl)c1Cl | -0.495% (inactive) | 
CC(=O)CCCCn1c(=O)c2c(ncn2C)n(C)c1=O | 5.14% [at 42.5 µM] (inactive) | 
CC[N+](CC)(CC(=O)Nc1c(C)cccc1C)Cc1ccccc1 |  | inactive
Nc1ccc(S(=O)(=O)O)cc1 | 2.22% (inactive) | 
CCC(CO)(CO)CO | 8.14% (inactive) | 
CCOC(=O)OC(C)OC1=C(C(=O)Nc2ccccn2)N(C)S(=O)(=O)c2ccccc21 (centres undefined) | -0.79% [at 42.5 µM] (inactive) | 
CCCCC(=O)O[C@]1(C(=O)CO)CC[C@H]2[C@@H]3CCC4=CC(=O)CC[C@]4(C)[C@H]3[C@@H](O)C[C@@]21C | 5.12% [at 42.5 µM] (inactive) | 
Cc1ccnc2ccccc12 | -4.24% (inactive) | 
COC(=O)[C@@H]1[C@H]2C[C@H]3c4[nH]c5ccccc5c4CCN3C[C@@H]2CC[C@@H]1O | -2.09% [at 42.5 µM] (inactive) | 
CC(C)[N+](C)(C)CC(O)COc1cccc2ccccc12 (centres undefined) | 0.543% [at 42.5 µM] (inactive) | 
CCCCCCCC[N+](CCCCCCCC)(CCCCCCCC)CCCCCCCC |  | 19.3 µM (active)
FC(F)(F)C(Cl)Br (centres undefined) |  | inactive
O=C(O)C1CCC(C(=O)O)CC1 (centres undefined) | -1.92% (inactive) | 
C=Cc1ccc(C=C)cc1 | 10.2% (inactive) | 
O=C1Cc2cc(Cl)ccc2N1 | 4.44% [at 42.5 µM] (inactive) | 
CN1CCN(C2=Nc3cc(F)ccc3Cc3ccccc32)CC1 | 1.38% [at 42.5 µM] (inactive) | 
O=c1n(CCO)c(=O)n(CCO)c(=O)n1CCO |  | inactive
NCc1cccc(CN)c1 |  | inactive
CCCCCCCC/C=C\CCCCCCCC(=O)OC | 3.34% (inactive) | 
CN(C)CCN(C)CCN(C)C | 3.24% (inactive) | 

Structure (SMILES) | viability change, negative = cytotoxic | Potency
O=C1CCCCCCCCCCC(=O)OCCO1 | -9.81% (inactive) | 
CCOCCOC(=O)/C=C/c1ccc(OC)cc1 | 3% [at 42.5 µM] (inactive) | 
COC(C(=O)O)c1ccccc1 (centres undefined) | 1.47% (inactive) | 
O=c1[nH]sc2cc(Cl)ccc12 | 7.05% [at 42.5 µM] (inactive) | 
CC(C)=CCC/C(C)=C/C=N/O | 0.251% (inactive) | 
Cc1ccc2c(c1)C(=O)c1ccccc1C2=O | -6.27% (inactive) | 
CCC(C)(C)C1CCC(O)CC1 (centres undefined) | -8.99% (inactive) | 
CCCCCCCCOS(=O)(=O)O | 1.05% (inactive) | 
Cc1onc(-c2c(Cl)cccc2Cl)c1C(=O)Cl | -0.779% [at 42.5 µM] (inactive) | 
COc1cc(C)nc(-n2nc(C)cc2OC)n1 | 1.88% [at 42.5 µM] (inactive) | 
O=C(O)c1ccc2cc(O)ccc2c1 | 0.0439% (inactive) | 
CN(C)CCOC1=Cc2ccccc2Sc2ccc(Cl)cc21 | -1.17% [at 42.5 µM] (inactive) | 
COc1cc2[nH]c(=O)[nH]c(=O)c2cc1OC | -0.947% [at 42.5 µM] (inactive) | 
CCCC(=O)O[C@]1(C(=O)CCl)[C@@H](C)C[C@H]2[C@@H]3CCC4=CC(=O)C=C[C@]4(C)[C@@]3(F)C(=O)C[C@@]21C | -15.4% [at 42.5 µM] (inactive) | 
C=C(C)C(=O)OCCOCCOCCOCCOC(=O)C(=C)C | -6.52% (inactive) | 
COc1cccc(N)c1 | -4.13% (inactive) | 
Cc1ccc(S(=O)(=O)NC(=O)NC2CCCCC2)cc1 | 6.22% [at 42.5 µM] (inactive) | 
CCO[Si](CCCN)(OCC)OCC |  | inactive
CC(=O)CC(=O)Nc1ccc2[nH]c(=O)[nH]c2c1 | 4.01% (inactive) | 
